The record followed here is the supplement of paper PMC7156485.

Common to all, as to details: concentration: 10 µM; 24 h
The subject of assay [1] is HCC1569. The experiment in a line: cell number relative to DMSO (% of DMSO); higher = more cells (less growth inhibition / toxicity). The procedure, abridged:
(§1)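 HCC1569 and TDF cells (800 per well, 384-well plates, RPMI with 10% FBS) were treated with compounds at 10 µM for 24 h at 37 °C, in triplicate. Cells were fixed in 3.7% formaldehyde and stained with a rabbit anti-H1.0 antibody, an AlexaFluor 647 secondary and DAPI; six fields per well were imaged at ×10. H1.0 nuclear intensity or cell number is expressed as percent of the plate DMSO control, taking the median of replicates. HCC1569 values were smoothed for positional effects.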

For assay [2], the system named is TDF. The description is as above. In a few lines:
as §1

The subject of assay [3] is TDF. Description: H1.0 immunofluorescence intensity relative to DMSO (% of DMSO); higher = stronger H1.0 induction, active = 120 or more. In a few lines:
as §1

The subject of assay [4] is HCC1569. Description: H1.0 immunofluorescence intensity relative to DMSO (% of DMSO); higher = stronger H1.0 induction, active = 140 or more. In a few lines: as §1
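Throughout, for H1.0 immunofluorescence intensity relative to DMSO: TDF is a line of transformed human dermal fibroblasts of mesenchymal origin.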
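Throughout, for cell number relative to DMSO: TDF denotes transformed human dermal fibroblasts of mesenchymal origin.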

With `NC(CCP(=O)(O)O)C(=O)O` (racemic), the values for the cell number in the assay with HCC1569 [1] and in the assay with TDF [2] were 99.4 and 101, respectively. Moreover, the values for the H1.0 immunofluorescence intensity in the assay on TDF [3] and in the assay with HCC1569 [4] were 96.9 (inactive) and 91.1 (inactive), respectively.

Take `CC1(C(=O)O)CCCC2(C)c3cc(O)ccc3CCC12` (stereo unspecified) [Podocarpic acid]: the cell number in the assay with HCC1569 [1] was found to be 100; with TDF [2] it was 102. For the same molecule, the H1.0 immunofluorescence intensity in the assay with TDF [3] is 101 (inactive); in the assay with HCC1569 [4] it was 85.3 (inactive).

Take `Nc1ccncc1` [4-Aminopyridine]: the cell number with HCC1569 [1] stood at 101; with TDF [2] it was 103. The results for the H1.0 immunofluorescence intensity with TDF [3] and in the assay on HCC1569 [4] were 95.3 (inactive) and 88 (inactive), respectively.

As for `O=C(NCCN1CCC2(CC1)C(=O)NCN2c1cccc(F)c1)c1ccc(F)c(F)c1`, the cell number stood at 92.7 with HCC1569 [1] and 92.3 in the assay on TDF [2]. Moreover, the H1.0 immunofluorescence intensity is 110 (inactive) in the assay with TDF [3] and 107 (inactive) in the assay with HCC1569 [4].

With `COc1ccc2c(c1)C13CCCCC1C(C2)N(C)CC3` (stereo unspecified) [Dextromethorphan], the cell number in the assay on HCC1569 [1] and with TDF [2] was 103 in each case. The H1.0 immunofluorescence intensity with TDF [3] was 102 (inactive); with HCC1569 [4], 107 (inactive).

`CCN(CCCl)Cc1ccccc1Br.Cl` [DSP-4 hydrochloride]: the figures for the cell number with HCC1569 [1] and with TDF [2] were 98.7 and 103, respectively. Further, the results for the H1.0 immunofluorescence intensity in the assay on TDF [3] and in the assay with HCC1569 [4] were 92.8 (inactive) and 92.4 (inactive), respectively.

With `CC1CC=CC2C3OC3(C)C(C)C3C(Cc4ccccc4)NC(=O)C23OC(=O)OC=CC(C)(O)C1=O` (stereo unspecified) [Cytochalasin E], the values for the cell number with HCC1569 [1] and in the assay with TDF [2] were 63.3 and 32.4, respectively. For the same molecule, the H1.0 immunofluorescence intensity with TDF [3] is 226 (active); in the assay on HCC1569 [4], 247 (active).

Turning to `Cl.Clc1ccc(N2CCN(Cc3c[nH]c4ncccc34)CC2)cc1` [L-745,870 hydrochloride], the cell number in the assay with HCC1569 [1] turned out to be 99.5; in the assay on TDF [2], 90.2. For the same molecule, the H1.0 immunofluorescence intensity in the assay with TDF [3] was 115 (inactive); in the assay on HCC1569 [4], 102 (inactive).

Regarding `COc1cc(C2c3cc4c(cc3C(O)C3COC(=O)C23)OCO4)cc(OC)c1OC` (stereo unspecified) [Picropodophyllin], the figures for the cell number in the assay with HCC1569 [1] and with TDF [2] were 58.3 and 10.9, respectively. The results for the H1.0 immunofluorescence intensity in the assay with TDF [3] and in the assay on HCC1569 [4] were 165 (active) and 128 (inactive), respectively.
